# Assay results taken from PubChem BioAssay AID504339 (National Center for Advancing Translational Sciences (NCATS), 2011).
# Where “and” joins values, the source holds several entries; their conditions need not be identical. Identical values can stand only once. Screen size: about 390,000 compounds; about 17,000 (4.4%) were called active. Another 8% or so got no clear call; they are omitted. Calls follow the shape of the dose curve; as a rule, active = well fitted inhibition curve with a large enough effect; inconclusive = small, poorly fitted or top-dose-only effect; inactive = no such curve, though single readings can be large or run the other way. The list comes from a sample in which actives are over-represented; it also holds similar structures and randomly drawn compounds. More than one record can exist for a structure, and the calls need not agree.
# Target: Lysine-specific demethylase 4A (Homo sapiens) (UniProt O75164)
# Sequence (O75164 whole entry, looked up, the tested form may be a part): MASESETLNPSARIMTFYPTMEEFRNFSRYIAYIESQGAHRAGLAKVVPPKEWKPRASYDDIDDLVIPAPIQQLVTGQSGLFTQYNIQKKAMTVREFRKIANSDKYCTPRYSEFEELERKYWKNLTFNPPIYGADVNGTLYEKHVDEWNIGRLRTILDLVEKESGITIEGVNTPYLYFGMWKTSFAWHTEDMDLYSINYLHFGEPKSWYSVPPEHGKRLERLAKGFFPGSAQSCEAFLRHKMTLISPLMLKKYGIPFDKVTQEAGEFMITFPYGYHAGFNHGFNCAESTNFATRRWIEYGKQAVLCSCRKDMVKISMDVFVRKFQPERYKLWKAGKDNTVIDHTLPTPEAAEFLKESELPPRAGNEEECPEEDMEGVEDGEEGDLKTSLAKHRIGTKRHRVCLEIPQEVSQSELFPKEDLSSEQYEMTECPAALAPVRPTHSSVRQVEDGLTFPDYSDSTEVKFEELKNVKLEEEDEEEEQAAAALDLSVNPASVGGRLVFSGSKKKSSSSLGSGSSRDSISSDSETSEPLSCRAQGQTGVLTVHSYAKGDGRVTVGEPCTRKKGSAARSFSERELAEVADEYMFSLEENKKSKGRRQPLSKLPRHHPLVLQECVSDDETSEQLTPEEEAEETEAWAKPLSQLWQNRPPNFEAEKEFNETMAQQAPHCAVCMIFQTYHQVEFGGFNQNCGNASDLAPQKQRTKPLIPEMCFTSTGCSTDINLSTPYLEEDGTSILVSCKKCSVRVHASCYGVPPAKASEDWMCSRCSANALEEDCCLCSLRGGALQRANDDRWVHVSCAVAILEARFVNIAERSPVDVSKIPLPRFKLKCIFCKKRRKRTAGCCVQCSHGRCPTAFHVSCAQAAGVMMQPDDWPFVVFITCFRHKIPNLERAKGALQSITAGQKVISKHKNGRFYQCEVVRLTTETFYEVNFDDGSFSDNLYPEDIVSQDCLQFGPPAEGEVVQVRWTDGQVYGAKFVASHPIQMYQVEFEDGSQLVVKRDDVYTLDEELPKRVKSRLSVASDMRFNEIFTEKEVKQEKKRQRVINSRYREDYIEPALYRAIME
# Test: qHTS Assay for Inhibitors of JMJD2A-Tudor Domain; also: nearly all actives have a fitted effect of over 50% in size
# Conditions: AlphaScreen JMJD2A-Tudor / H3K4me3 peptide binding; series mostly up to 114 µM; activity change, negative = inhibition: at the top concentration
# % is scaled to controls: 0 for no effect and ±100 for the full control effect; potency is read from the fitted curve at half-maximal effect.
Structure (SMILES),"activity change, negative = inhibition",Potency
CCOC(=O)CSc1ncc(-c2cccc(Cl)c2)cn1,77.5% (inactive),
Cn1c(=O)c2c(nc(SCC(=O)Nc3ccc(F)cc3)n2Cc2ccc(Cl)cc2)n(C)c1=O,-12.7% (inactive),
CCOC(=O)N1CCc2c(sc3c2C(=O)NC(c2ccccc2F)N3)C1 (stereo not given),-10.7% (inactive),
CC1=C(c2ccc(F)cc2)S(=O)(=O)N=C1N1CCC(C(=O)NCCc2ccccc2C)CC1,-17.7% (inactive),
O=C(Nc1ccc2nc(SCCOc3ccccc3)sc2c1)c1ccco1,-11.9% (inactive),
C=CCN(CC=C)CCOc1ccccc1[N+](=O)[O-],,1 µM (active)
O=C1CCCc2cc(S(=O)(=O)N3CCCC(C(=O)NCc4ccccc4)C3)ccc2N1 (stereo not given),-0.647% (inactive),
O=C(NCCNc1ccccc1[N+](=O)[O-])c1ccccc1F,-9.86% (inactive),
CC(=O)Nc1ccc(NC(=O)c2cc3sccc3n2Cc2ccc(F)cc2)cc1,-17.8% (inactive),
COc1ccc(Nc2nc(-c3cccnc3)nc3ccccc23)cn1,,31.6 µM (active)
C/C(=N\Nc1ccc(Cl)nn1)c1ccccc1O,-30.3% (inactive),
O=C(O)CSc1ccc(S(=O)(=O)N2CCCC2)cn1,-1.35% (inactive),
CC(Nc1ccc([N+](=O)[O-])cc1[N+](=O)[O-])c1ccccc1 (stereo not given),,12.6 µM (active)
NCC(=O)c1cccc2ccc[n+]([O-])c12,-8.7% (inactive),
CCOC(=O)c1cccc(NC(=O)Cn2cnc3nc4c(cc3c2=O)CCCC4)c1,-1.92% (inactive),
COc1ccccc1CN1CCCC(N2CCN(c3ccc(F)cc3)CC2)C1 (stereo not given),-23.8% (inactive),
COc1ccc(CCN2C(=O)N(c3cccc(OC)c3)C(=O)C2CC(=O)Nc2ccccc2)cc1 (stereo not given),-21.2% (inactive),
CC(=O)c1ccc(N2CCN(C(=O)CCc3ccccc3)CC2)cc1,-19.3% (inactive),
O=C(CCc1n[nH]c(=O)[nH]c1=O)N/N=C/c1ccc(Br)o1,-13.1% (inactive),
O=C1COc2c1ccc(O)c2O,,5.62 µM (active)
CCOC(=O)c1cccc(NS(=O)(=O)c2cc(-c3cnc(C)o3)ccc2OC)c1,-33.4% (inactive),
O=C(C1CCCN(S(=O)(=O)c2ccc([N+](=O)[O-])cc2)C1)N1CCCCC1 (stereo not given),-6.21% (inactive),
COc1ccc(SCc2cc(=O)c3ccc(C)c(C)c3[nH]2)cc1,-22.7% (inactive),
COc1cccc(N2CCN(c3ccc4nnc(CCC(=O)N5CCN(C)CC5)n4n3)CC2)c1,-5.26% (inactive),
CC1CCCN(CCOCCOc2ccccc2-c2ccccc2)C1 (stereo not given),,20 µM (active)

Structure (SMILES),"activity change, negative = inhibition",Potency
COc1ccc(CNC(=O)c2cc3c(s2)-c2ccccc2OC3)cc1,-8.73% (inactive),
Cc1c(C)c(C)c(S(=O)(=O)NCCc2ccccn2)c(C)c1C,-7.58% (inactive),
COc1ccccc1-c1cc(C(F)(F)F)nc(S(=O)(=O)CCCC(=O)Nc2cc(C)ccc2O)n1,-24.2% (inactive),
OC(COCc1ccco1)CN1CCN(c2ccccc2)CC1 (stereo not given),,2.51 µM (active)
O=C(CC1N=C2c3ccccc3N=C(SCc3ccc(F)cc3)N2C1=O)NCc1cccs1 (stereo not given),-21% (inactive),
COc1cc(NC(=O)c2cc(C3CC3)nc3c2c(C)nn3-c2ccccc2)cc(OC)c1,-10.4% (inactive),
Nc1ccc(N=Nc2ccccc2Cl)c(N)n1,,25.1 µM (active)
CCCCOc1ccc(Cn2c(=O)oc3ccc(C)cc32)cc1OC,61.2% (inactive),
O=S(=O)(Nc1cc(Cl)ccc1N1CCOCC1)c1ccccc1Cl,-6.21% (inactive),
O=C(CC1C(=O)N(c2ccccc2)C(=O)N1CCc1cccs1)Nc1ccc(F)cc1 (stereo not given),-16.2% (inactive),
CCN(CC)S(=O)(=O)c1ccc(NC(=O)c2cnc(C)cn2)cc1,0.664% (inactive),
COc1cc(OC)c2c(c1)OC(=O)CC2c1cc(OC)c(OC)c(OC)c1 (stereo not given),-10.1% (inactive),
CCOc1cc(-c2nnc(SCC(=O)NC3CCCC3)nc2-c2ccc(OC)c(OCC)c2)ccc1OC,-17.3% (inactive),
COc1ccc(NC(=O)CSc2nncc(=O)n2N)cc1OC,-11% (inactive),
COc1ccc(-n2nc(C(=O)NCCc3ccc(Cl)cc3)c3c4ccccc4n(C)c3c2=O)cc1Cl,-2.67% (inactive),
O=C(c1cc(-c2ccc(F)cc2)on1)N1CCN(c2ccc(F)cc2)CC1,,inactive and 28.2 µM (active)
Cc1c(N=Nc2ccc(N(C)C)cc2)c(=O)n(-c2ccccc2)n1C,-26.2% (inactive),
CCN(CC)S(=O)(=O)c1ccc2c(c1)nc(CN(C)C(=O)Nc1ccc(Cl)cc1)n2C,-0.993% (inactive),
CSc1nc(-c2ccccc2Cl)nc2c1Cc1c(CO)cnc(C)c1O2,-27.5% (inactive),
Cc1ccc(Cn2cc(CCC(=O)NCc3ccc(OC(C)C)cc3)c3ccccc32)cc1,0% (inactive),
COc1ccc(-c2nn(CC(=O)Nc3ccccc3F)c3c2cnc2ccc(F)cc23)cc1,-7.67% (inactive),
COc1cc(NC(=O)CCn2nc(C)cc2C)cc(OC)c1OC,-5% (inactive),
C=CCOc1cccc(C2NC(=O)c3ccccc3O2)c1 (stereo not given),-17.8% (inactive),
CCOc1ccc(N(CC)S(=O)(=O)N2CCCC(C(=O)NCc3ccc(Cl)cc3)C2)cc1 (stereo not given),-9.16% (inactive),
COc1ccc2sc(N(CCCN(C)C)C(=O)c3ccc(S(=O)(=O)N(C)C4CCCCC4)cc3)nc2c1,,56.2 µM (active)
